Measurements published in PubChem BioAssay (EPA / NIEHS).
Records with an inconclusive call do not appear. Calls of active or inactive are those of the source. How the source made its calls: active means hit-call score of the fitted dose curve at least 0.9, where 1 is the maximum; inconclusive means response in the unintended direction; inactive means score below 0.9.

Assay: ACEA_ER_80hr: ACEA Biosciences xCELLigence Real-Time Cell Analysis on Estrogen Receptor Agonism for Proliferation (AID 2282667)
Settings: T47D proliferation, impedance (xCELLigence), 80 h
Summary of the method: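 Cell-growth kinetics were measured by impedance in T47D cells treated continuously with compound (top 100 uM final, 1:4 steps, 8 points). Activity at 80 h was scored as signal gain over the DMSO baseline.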

| SMILES | outcome |
| --- | --- |
| C=C(C)C(=O)OCCOCCOC(=O)C(=C)C | inactive |
| CCCCCC#CC(=O)OC | inactive |
| COc1cc(OC)c2ccc(=O)oc2c1 | inactive |
| CN(C)CCCNCCCN(C)C | inactive |
| CC1=CCC(C(C)C)=CC1 | inactive |
| Cc1cccc(O)c1 | inactive |
| C=CC(C)CCCC(C)(C)O (centres undefined) | inactive |
| c1ccc(OCCOc2ccccc2)cc1 | inactive |
| NC(=O)NC(N)=O | inactive |
